# Columns and labels:
# Assay in all cases: DAPPL (digital affinity profiling via proximity ligation, sequencing); 10 mM Tris-HCl pH 7.5, 50 mM NaCl, 1 mM DTT, 4% glycerol, room temperature, 30 min; GST-TFs on glutathione beads, 16-mer random dsDNA library, 0.1% formaldehyde crosslink after washing; high values mean tight binding
# FEV = target: T1, FEV (Homo sapiens, UniProt Q99581 1-238); settings: protein: recombinant; tags: N-terminal GST; dsDNA, one strand shown
# T1 sequence: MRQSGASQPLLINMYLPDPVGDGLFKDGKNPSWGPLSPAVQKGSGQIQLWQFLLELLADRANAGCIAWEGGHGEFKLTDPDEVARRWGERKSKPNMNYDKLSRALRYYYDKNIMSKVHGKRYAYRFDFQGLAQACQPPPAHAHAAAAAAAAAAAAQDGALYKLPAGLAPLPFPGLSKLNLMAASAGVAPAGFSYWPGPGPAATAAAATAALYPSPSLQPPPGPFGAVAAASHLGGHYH
# How it was run: (§1)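 The binding signal reported is, for every hexamer, its read frequency for a factor over its read frequency for the tag-only sample. Reads came from pools of yeast-expressed, GST-fused human transcription factors on glutathione beads, barcoded with DNA and mixed with that sample, which were incubated with 200 nmole of a random double-stranded 16-mer DNA library in Tris/NaCl/DTT/glycerol buffer at room temperature for 30 min. After washing, the pools were crosslinked with 0.1% formaldehyde, proximity-ligated with BsaI/T4 ligase for 1 h at 37 °C, PCR-amplified and sequenced on an Illumina NextSeq500.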
# ETV5 = ETV5 (Homo sapiens, UniProt P41161 1-510); settings: protein: recombinant; tags: N-terminal GST; dsDNA, one strand shown
# ETV5, sequence (P41161 whole entry): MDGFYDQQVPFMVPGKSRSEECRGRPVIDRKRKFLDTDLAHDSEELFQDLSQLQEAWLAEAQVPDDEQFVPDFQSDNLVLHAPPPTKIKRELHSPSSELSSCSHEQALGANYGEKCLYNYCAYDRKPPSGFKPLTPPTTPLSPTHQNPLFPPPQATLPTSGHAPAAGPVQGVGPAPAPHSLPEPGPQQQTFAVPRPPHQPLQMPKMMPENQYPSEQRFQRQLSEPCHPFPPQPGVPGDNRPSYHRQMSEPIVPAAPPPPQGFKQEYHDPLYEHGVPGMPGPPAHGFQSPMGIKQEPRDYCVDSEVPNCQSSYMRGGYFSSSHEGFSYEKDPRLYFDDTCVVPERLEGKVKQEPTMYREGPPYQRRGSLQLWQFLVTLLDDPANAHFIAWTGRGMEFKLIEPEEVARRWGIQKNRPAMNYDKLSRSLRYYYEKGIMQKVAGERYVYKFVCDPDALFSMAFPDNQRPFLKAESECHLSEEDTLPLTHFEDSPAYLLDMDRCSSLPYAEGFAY
# How it was run: as §1
# HSF1 = HSF1 (Homo sapiens, UniProt Q00613 1-529); settings: protein: recombinant; tags: N-terminal GST; chain copies: 3; dsDNA, one strand shown
# HSF1, sequence (Q00613 whole entry): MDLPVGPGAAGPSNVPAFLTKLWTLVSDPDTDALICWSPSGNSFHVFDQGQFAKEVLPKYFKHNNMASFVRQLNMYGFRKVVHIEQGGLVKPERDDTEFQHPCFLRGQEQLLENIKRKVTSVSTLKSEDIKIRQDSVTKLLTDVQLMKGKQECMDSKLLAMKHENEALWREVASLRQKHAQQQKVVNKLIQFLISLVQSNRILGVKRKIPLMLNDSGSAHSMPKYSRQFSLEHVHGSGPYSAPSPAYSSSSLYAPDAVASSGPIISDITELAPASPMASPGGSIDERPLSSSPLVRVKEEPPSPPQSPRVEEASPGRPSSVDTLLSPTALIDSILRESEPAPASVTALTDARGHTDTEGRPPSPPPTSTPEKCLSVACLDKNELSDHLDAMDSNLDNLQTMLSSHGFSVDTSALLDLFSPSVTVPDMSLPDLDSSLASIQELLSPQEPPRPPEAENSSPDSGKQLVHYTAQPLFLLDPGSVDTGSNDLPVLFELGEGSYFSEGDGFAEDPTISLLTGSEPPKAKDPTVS
# How it was run: as §1
# SPIC = target: T2, SPIC (Homo sapiens, UniProt Q8N5J4 1-248); settings: protein: recombinant; tags: N-terminal GST; dsDNA, one strand shown
# T2 sequence: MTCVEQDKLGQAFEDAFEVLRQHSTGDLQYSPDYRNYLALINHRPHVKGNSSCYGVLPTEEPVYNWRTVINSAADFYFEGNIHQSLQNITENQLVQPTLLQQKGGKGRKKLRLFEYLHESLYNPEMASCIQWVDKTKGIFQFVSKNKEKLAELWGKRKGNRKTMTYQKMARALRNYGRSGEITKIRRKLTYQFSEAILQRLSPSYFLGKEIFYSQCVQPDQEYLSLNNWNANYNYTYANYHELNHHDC
# How it was run: as §1
# ELF4 = ELF4 (Homo sapiens, UniProt Q99607 1-663); settings: protein: recombinant; tags: N-terminal GST; dsDNA, one strand shown
# ELF4, sequence (Q99607 whole entry): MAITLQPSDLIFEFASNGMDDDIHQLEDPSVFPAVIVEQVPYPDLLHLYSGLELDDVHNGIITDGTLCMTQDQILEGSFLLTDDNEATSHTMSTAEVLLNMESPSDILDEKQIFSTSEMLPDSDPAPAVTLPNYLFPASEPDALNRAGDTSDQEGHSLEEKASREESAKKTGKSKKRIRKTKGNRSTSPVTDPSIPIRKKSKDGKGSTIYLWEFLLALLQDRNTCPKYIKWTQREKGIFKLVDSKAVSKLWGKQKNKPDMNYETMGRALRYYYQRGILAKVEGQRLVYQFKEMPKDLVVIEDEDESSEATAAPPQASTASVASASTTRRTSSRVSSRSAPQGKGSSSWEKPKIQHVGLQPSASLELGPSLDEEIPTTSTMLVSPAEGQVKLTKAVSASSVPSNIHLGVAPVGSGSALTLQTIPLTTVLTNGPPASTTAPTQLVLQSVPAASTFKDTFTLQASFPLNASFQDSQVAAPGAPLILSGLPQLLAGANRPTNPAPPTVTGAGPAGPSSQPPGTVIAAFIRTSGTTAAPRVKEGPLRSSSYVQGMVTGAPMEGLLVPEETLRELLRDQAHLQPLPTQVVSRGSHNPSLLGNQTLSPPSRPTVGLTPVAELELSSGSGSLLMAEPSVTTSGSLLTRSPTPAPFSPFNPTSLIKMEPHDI
# How it was run: as §1
# ELK4 = target: T3, ELK4 (Homo sapiens, UniProt P28324-2 1-405); settings: protein: recombinant; tags: N-terminal GST; dsDNA, one strand shown
# T3 sequence: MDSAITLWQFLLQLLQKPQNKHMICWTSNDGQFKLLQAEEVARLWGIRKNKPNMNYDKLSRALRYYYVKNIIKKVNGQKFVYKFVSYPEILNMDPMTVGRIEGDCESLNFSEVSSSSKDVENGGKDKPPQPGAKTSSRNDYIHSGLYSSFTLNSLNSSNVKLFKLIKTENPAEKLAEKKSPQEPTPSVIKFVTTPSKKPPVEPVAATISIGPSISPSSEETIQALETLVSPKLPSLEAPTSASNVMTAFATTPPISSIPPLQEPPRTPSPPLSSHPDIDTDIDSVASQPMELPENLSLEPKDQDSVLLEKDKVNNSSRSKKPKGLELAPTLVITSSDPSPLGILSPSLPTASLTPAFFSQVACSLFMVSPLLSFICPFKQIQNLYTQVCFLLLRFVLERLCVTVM
# How it was run: as §1
# ETV2 = target: T4, ETV2 (Homo sapiens, UniProt O00321 1-342); settings: protein: recombinant; tags: N-terminal GST; dsDNA, one strand shown
# T4 sequence: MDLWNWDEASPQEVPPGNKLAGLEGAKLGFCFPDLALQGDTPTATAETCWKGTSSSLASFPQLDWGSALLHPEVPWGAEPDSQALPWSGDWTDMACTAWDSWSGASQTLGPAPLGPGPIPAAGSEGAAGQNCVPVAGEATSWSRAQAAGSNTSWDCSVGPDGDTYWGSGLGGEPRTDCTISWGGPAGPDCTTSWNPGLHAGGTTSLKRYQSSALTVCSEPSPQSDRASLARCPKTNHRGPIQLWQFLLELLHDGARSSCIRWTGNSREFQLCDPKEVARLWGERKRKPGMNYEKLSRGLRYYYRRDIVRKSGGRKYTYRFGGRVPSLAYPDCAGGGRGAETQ
# How it was run: as §1
# ELF3 = target: T5, ELF3 (Homo sapiens, UniProt P78545 1-371); settings: protein: recombinant; tags: N-terminal GST; dsDNA, one strand shown
# T5 sequence: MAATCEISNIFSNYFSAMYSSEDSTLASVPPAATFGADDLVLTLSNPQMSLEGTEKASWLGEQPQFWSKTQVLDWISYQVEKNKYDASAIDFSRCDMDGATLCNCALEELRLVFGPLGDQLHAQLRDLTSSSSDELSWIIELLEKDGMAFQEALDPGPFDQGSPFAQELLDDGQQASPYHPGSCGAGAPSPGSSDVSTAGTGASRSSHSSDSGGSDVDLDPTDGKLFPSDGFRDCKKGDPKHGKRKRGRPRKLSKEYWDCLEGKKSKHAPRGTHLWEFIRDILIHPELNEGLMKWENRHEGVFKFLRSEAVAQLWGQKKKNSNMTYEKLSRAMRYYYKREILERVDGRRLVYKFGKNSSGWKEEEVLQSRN
# How it was run: as §1
# ETV1 = ETV1 (Homo sapiens, UniProt P50549 1-477); settings: protein: recombinant; tags: N-terminal GST; dsDNA, one strand shown
# ETV1, sequence (P50549 whole entry): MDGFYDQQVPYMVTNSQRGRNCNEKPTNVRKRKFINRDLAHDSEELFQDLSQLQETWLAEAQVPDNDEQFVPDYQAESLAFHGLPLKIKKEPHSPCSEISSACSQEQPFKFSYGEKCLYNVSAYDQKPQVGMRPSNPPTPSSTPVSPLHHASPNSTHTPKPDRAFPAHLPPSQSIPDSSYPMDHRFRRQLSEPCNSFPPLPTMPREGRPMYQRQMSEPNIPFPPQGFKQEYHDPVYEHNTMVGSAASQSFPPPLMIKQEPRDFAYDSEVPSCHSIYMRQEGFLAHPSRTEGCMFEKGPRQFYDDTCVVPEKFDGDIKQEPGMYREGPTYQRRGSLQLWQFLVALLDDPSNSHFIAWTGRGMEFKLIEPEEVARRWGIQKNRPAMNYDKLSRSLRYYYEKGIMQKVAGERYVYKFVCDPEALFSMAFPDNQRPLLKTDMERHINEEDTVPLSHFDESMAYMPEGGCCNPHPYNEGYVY
# How it was run: as §1
# ERF = target: T6, ERF (Homo sapiens, UniProt P50548 1-548); settings: protein: recombinant; tags: N-terminal GST; dsDNA, one strand shown
# T6 sequence: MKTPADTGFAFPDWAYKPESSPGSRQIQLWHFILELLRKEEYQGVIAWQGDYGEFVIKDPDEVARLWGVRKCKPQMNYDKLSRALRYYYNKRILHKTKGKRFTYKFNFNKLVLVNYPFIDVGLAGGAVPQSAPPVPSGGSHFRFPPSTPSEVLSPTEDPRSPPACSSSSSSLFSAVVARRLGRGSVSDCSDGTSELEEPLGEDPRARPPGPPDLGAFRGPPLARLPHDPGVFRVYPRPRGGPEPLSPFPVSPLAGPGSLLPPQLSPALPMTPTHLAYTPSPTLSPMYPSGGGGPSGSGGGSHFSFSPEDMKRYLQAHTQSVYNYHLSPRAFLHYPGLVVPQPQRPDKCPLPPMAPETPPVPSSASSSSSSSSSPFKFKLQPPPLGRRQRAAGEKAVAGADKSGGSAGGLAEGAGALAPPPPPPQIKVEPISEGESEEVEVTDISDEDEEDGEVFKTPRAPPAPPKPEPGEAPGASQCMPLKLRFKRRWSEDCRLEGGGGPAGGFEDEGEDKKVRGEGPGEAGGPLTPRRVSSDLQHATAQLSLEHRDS
# How it was run: as §1
# ETV3L = target: T7, ETV3L (Homo sapiens, UniProt Q6ZN32 1-361); settings: protein: recombinant; tags: N-terminal GST; dsDNA, one strand shown
# T7 sequence: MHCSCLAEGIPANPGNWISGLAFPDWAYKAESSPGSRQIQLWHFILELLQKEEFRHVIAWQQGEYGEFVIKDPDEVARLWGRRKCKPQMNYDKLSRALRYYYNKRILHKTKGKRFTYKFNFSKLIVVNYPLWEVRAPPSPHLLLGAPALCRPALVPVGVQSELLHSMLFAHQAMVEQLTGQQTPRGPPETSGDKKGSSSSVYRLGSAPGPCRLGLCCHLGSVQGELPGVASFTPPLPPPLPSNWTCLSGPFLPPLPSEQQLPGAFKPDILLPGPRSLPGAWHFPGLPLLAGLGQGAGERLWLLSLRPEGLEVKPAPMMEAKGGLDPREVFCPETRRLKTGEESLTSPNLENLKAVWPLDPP
# How it was run: as §1
# ETS2 = target: T8, ETS2 (Homo sapiens, UniProt P15036 1-469); settings: protein: recombinant; tags: N-terminal GST; dsDNA, one strand shown
# T8 sequence: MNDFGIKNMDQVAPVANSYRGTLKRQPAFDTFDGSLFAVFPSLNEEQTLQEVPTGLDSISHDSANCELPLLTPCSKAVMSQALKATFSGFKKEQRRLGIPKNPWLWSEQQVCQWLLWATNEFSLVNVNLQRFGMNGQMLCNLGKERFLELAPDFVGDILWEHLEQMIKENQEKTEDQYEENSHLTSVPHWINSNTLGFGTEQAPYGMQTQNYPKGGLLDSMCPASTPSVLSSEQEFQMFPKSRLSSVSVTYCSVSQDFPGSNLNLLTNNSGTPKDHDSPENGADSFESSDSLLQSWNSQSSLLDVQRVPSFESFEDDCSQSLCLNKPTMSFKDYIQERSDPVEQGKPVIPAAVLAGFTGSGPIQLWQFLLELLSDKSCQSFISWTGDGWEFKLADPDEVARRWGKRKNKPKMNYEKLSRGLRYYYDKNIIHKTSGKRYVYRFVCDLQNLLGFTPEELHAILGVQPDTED
# How it was run: as §1
# SPDEF = target: T9, SPDEF (Homo sapiens, UniProt O95238 1-335); settings: protein: recombinant; tags: N-terminal GST; dsDNA, one strand shown
# T9 sequence: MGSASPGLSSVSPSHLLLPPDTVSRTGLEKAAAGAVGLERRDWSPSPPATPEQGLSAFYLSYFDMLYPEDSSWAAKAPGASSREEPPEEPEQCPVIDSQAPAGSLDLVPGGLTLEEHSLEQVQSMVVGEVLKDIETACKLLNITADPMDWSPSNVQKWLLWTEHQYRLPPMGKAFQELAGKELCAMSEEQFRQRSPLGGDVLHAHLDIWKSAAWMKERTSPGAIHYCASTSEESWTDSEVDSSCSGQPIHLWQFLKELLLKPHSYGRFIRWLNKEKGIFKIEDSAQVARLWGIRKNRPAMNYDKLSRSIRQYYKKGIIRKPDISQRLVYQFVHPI
# How it was run: as §1
# ETV7 = target: T10, ETV7 (Homo sapiens, UniProt Q9Y603 1-341); settings: protein: recombinant; tags: N-terminal GST; dsDNA, one strand shown
# T10 sequence: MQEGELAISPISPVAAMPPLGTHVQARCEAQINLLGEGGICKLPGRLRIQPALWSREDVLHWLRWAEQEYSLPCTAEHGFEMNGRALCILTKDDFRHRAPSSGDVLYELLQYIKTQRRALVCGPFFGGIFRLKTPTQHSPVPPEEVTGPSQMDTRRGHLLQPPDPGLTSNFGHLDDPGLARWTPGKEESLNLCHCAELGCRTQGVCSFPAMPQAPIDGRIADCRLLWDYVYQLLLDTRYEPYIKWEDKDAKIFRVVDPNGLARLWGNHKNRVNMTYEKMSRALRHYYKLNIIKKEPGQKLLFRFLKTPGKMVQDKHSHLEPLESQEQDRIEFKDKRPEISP
# How it was run: as §1
# ELF5 = target: T11, ELF5 (Homo sapiens, UniProt Q9UKW6-2 1-255); settings: protein: recombinant; tags: N-terminal GST; dsDNA, one strand shown
# T11 sequence: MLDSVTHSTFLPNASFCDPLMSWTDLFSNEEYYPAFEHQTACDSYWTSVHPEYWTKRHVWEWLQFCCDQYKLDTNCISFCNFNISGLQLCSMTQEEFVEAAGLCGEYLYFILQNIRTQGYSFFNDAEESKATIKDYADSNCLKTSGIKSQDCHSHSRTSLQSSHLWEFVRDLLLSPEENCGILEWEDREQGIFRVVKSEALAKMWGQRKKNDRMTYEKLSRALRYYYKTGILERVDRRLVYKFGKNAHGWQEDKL
# How it was run: as §1
# ETV3 = target: T12, ETV3 (Homo sapiens, UniProt P41162-2 1-143); settings: protein: recombinant; tags: N-terminal GST; dsDNA, one strand shown
# T12 sequence: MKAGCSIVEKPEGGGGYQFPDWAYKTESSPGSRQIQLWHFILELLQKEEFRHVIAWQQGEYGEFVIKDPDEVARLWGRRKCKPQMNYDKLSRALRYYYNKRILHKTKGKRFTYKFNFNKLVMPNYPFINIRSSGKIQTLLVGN
# How it was run: as §1
# ETV6 = ETV6 (Homo sapiens, UniProt P41212 1-452); settings: protein: recombinant; tags: N-terminal GST; dsDNA, one strand shown
# ETV6, sequence (P41212 whole entry): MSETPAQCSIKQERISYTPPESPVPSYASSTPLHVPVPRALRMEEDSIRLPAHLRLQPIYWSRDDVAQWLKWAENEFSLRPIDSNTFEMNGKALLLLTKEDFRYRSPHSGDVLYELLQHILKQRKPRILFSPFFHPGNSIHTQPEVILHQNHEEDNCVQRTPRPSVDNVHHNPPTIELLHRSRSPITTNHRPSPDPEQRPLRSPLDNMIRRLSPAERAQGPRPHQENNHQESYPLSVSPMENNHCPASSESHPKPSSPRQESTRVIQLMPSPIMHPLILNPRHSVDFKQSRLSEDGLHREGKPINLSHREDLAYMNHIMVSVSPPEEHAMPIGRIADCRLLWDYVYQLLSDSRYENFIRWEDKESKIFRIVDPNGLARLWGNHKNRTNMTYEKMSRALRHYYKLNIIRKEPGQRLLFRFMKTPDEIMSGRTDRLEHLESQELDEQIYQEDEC
# How it was run: as §1
sequence,measurement,setting,value
CTTGTC,binding signal,FEV,"1.23 fold enrichment (6-mer frequency, TF over GST control)"
same,binding signal,ETV5,"1.34 fold enrichment (6-mer frequency, TF over GST control)"
same,binding signal,HSF1,"1.07 fold enrichment (6-mer frequency, TF over GST control)"
same,binding signal,SPIC,"1.14 fold enrichment (6-mer frequency, TF over GST control)"
same,binding signal,ELF4,"1.41 fold enrichment (6-mer frequency, TF over GST control)"
same,binding signal,ELK4,"1.33 fold enrichment (6-mer frequency, TF over GST control)"
same,binding signal,ETV2,"1.08 fold enrichment (6-mer frequency, TF over GST control)"
same,binding signal,ELF3,"1.32 fold enrichment (6-mer frequency, TF over GST control)"
same,binding signal,ETV1,"1.27 fold enrichment (6-mer frequency, TF over GST control)"
same,binding signal,ERF,"1.44 fold enrichment (6-mer frequency, TF over GST control)"
same,binding signal,ETV3L,"1.25 fold enrichment (6-mer frequency, TF over GST control)"
same,binding signal,ETS2,"1.24 fold enrichment (6-mer frequency, TF over GST control)"
same,binding signal,SPDEF,"1.35 fold enrichment (6-mer frequency, TF over GST control)"
same,binding signal,ETV7,"1.25 fold enrichment (6-mer frequency, TF over GST control)"
same,binding signal,ELF5,"1.3 fold enrichment (6-mer frequency, TF over GST control)"
same,binding signal,ETV3,"1.31 fold enrichment (6-mer frequency, TF over GST control)"
same,binding signal,ETV6,"1.25 fold enrichment (6-mer frequency, TF over GST control)"

# Reference: paper PMC7862700, “An all-to-all approach to the identification of sequence-specific readers for epigenetic DNA modifications on cytosine”
